Laboratory results published in PubChem BioAssay (EPA / NIEHS).
Active and inactive are the calls of the source. Rule for the calls: active = hit-call score of the fitted dose curve at least 0.9, where 1 is the maximum; inactive = score below 0.9.

Each compound was assayed on Tissue plasminogen activator (tPA), PLAT (gene 5327) (assay: BSK_BE3C_tPA: BioMAP Diversity Plus: BE3C Assay for Tissue plasminogen activator (tPA) Biomarker Activity (AID 2283041;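 for outcome: tPA level quantified by ELISA one day after compound addition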)). Conditions: primary human bronchial epithelial cells; actives raise or lower the signal.
How it was run: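 Primary human lung bronchial epithelial cultures receive test chemical; after 24 h, tPA is quantified by ELISA, and gain or loss of signal is fitted bidirectionally relative to DMSO baseline.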

outcome, inactive:
O=C1O[C@H]([C@H](O)CO)C(O)=C1O
O=C(O)CC(O)(CC(=O)O)C(=O)O
CN(C)CCCN(C)CCCN(C)C
Cn1cnc2c1c(=O)[nH]c(=O)n2C
N[C@@H](Cc1c[nH]c2ccccc12)C(=O)O
CO[C@@H]1COCC[C@@H]1N[C@@H]1CC[C@@](C(=O)N2CCc3ncc(C(F)(F)F)cc3C2)(C(C)C)C1
CC(C)c1cccc(C(C)C)c1
CC(=O)O
NC(=Nc1ccccc1)Nc1ccccc1
CC(=O)S[C@H](C(=O)N[C@H]1Cc2ccccc2[C@H]2CCC[C@@H](C(=O)O)N2C1=O)C(C)C
OCC(CO)n1cnc(-c2ccc(F)cc2)c1-c1ccnc(Oc2ccccc2)n1
CCCCc1nc2cccnc2n1Cc1ccc(-c2ccccc2-c2nnn[nH]2)cc1
O=C1NC(=O)C(c2ccccc2)(c2ccccc2)N1
Nc1nc(=S)c2[nH]cnc2[nH]1
COC(=O)[C@H]1[C@H]2C[C@@H]3c4[nH]c5cc(OC)ccc5c4CCN3C[C@H]2C[C@@H](OC(=O)c2cc(OC)c(OC)c(OC)c2)[C@@H]1OC
CCCC[C@H]1CN(CC2CCOCC2)C(=O)OC12CCN(C1(C)CCN(C(=O)c3c(C)ncnc3C)CC1)CC2
O=C(O)c1cccnc1
O=C(Oc1ccccc1)c1cccc(C(=O)Oc2ccccc2)c1
O=C1c2c(O)cccc2Cc2cccc(O)c21
COc1ccc(C(=O)Nc2nc3ccccc3c(NCc3ccccc3)c2C#N)cc1
O=[Si]=O
COC(=O)CCC(=O)OC
O=Cc1ccccc1C=O
c1ccc2occc2c1
CC(C)NCC(O)c1ccc(O)c(O)c1 (stereo not given)
C/C=C/C=C/C(=O)O
CC1=C(C)S(=O)(=O)CCS1(=O)=O
CCCCC(CC)COC(=O)CCCCCCCC(=O)OCC(CC)CCCC (stereo not given)
O=C1OC(c2ccc(O)cc2)(c2ccc(O)cc2)c2ccccc21

AC50, active:
CCCCCCCCCCCCCCOS(=O)(=O)O 18.8 µM
